In PubChem BioAssay (Tox21):
Values joined by “and” are separate entries in the source; they are usually repeats but may differ in a detail not shown here. Equal entries are not always repeated. Records with an inconclusive call do not appear. More than one record can exist for a structure, and the calls need not agree. Active and inactive are the calls of the source. Calls come from the whole dose curve; as a rule, active = well fitted curve in the direction sought with a large enough effect in the repeat runs; inconclusive = weak or mixed curves; inactive = no such curve, though single readings can be large; an effect the other way counts as inactive or inconclusive.

Experiments:
[1] = Human pregnane X receptor (PXR) small molecule agonists, qHTS cell viability counter screen (AID 1346977); note: nearly all actives have a fitted effect of over 50% in size
Method in brief: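 HepG2 cells stably carrying the PXR-Luc reporter are cultured with 5% charcoal-stripped FBS and treated with compounds for 24hr. CellTiter-Fluor is added at 23hr and fluorescence is read after 1hr.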

[2] = Caspase-3/7 induction in HepG2 cells by small molecules, qHTS assay (AID 1346978); note: nearly all actives have a fitted effect of over 15% in size
Method in brief: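 Wild-type HepG2 cells (2,000/well) were settled 5 h at 37 C, 5% CO2, then exposed to compounds in DMSO for 17 h. Caspase-3/7 activity was read by luminescence 30 min after adding Caspase-Glo 3/7 reagent at room temperature.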

[3] = Caspase-3/7 induction in CHO-K1 cells by small molecules, qHTS cell viability counter screen (AID 1346979); note: nearly all actives have a fitted effect of over 35% in size; note: potency is the fitted concentration of half-maximal effect
Method in brief: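 Seeding: 1,500 CHO-K1 cells/well. Rest: 5hr, 37C. Treatment: compounds in DMSO, 16hr. Read: CellTiter-Fluor, 1hr, fluorescence.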

[4] = Caspase-3/7 induction in CHO-K1 cells by small molecules, qHTS assay (AID 1346980); note: nearly all actives have a fitted effect of over 15% in size
Method in brief: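 Wild-type cells were seeded at 1,500 per well and settled 5 hr at 37 C, 5% CO2, then exposed to DMSO-dissolved compounds for 17 hr. Caspase-Glo 3/7 reagent was added, and luminescence was read after 30min at room temperature.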

[5] = molecular target: Nuclear receptor subfamily 1 group I member 2 (Homo sapiens) (UniProt O75469); assay: Human pregnane X receptor (PXR) small molecule agonists, qHTS assay (AID 1346982); note: nearly all actives have a fitted effect of over 35% in size; note: potency is the fitted concentration of half-maximal effect
Chain of Nuclear receptor subfamily 1 group I member 2 (Homo sapiens) (O75469 whole entry, looked up): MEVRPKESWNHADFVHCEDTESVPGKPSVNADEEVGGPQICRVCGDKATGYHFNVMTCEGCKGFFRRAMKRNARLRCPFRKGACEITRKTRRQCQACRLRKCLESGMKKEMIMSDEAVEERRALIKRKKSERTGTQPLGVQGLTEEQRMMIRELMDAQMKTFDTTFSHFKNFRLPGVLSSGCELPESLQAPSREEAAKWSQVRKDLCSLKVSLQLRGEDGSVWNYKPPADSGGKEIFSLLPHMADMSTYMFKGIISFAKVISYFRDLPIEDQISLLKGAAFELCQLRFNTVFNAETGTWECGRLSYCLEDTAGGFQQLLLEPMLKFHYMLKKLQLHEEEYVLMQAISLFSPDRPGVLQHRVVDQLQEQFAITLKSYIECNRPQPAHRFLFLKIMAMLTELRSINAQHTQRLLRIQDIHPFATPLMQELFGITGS
Method in brief: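 Compound-induced hPXR transactivation of a CYP3A4 luciferase reporter was scored in HepG2 PXR-Luc cells over 24 hr at 37 C, 5% CO2, by luminescence.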

[6] = molecular target: Nuclear receptor subfamily 1 group I member 2 (Rattus norvegicus) (UniProt Q9R1A7); assay: Rat pregnane X receptor (rPXR) activation by small molecules, qHTS assay (AID 1346983); conditions: rPXR luciferase reporter cells, One-Glo luminescence, 24 h; max activation: stronger effect = higher value; note: nearly all actives have a fitted effect of over 20% in size
Chain of Nuclear receptor subfamily 1 group I member 2 (Rattus norvegicus) (Q9R1A7 whole entry, looked up): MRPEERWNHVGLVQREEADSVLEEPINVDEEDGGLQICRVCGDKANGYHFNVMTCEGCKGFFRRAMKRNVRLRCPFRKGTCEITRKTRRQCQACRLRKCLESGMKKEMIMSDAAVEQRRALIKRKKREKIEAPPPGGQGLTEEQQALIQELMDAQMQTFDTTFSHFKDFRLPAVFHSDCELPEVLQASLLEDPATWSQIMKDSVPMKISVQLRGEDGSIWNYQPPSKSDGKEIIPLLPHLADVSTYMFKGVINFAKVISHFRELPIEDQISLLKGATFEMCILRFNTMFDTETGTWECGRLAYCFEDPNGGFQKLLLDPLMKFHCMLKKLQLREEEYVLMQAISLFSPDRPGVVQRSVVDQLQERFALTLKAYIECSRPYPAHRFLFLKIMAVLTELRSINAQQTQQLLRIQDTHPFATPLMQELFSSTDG
Method in brief: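 Cell-based rPXR luciferase reporter assay, 2,000 cells per well, rested 5hr at 37 C before compound addition in DMSO, then 24 hr at 37 C. One-Glo reagent was added and luminescence read after 30 min at room temperature.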

[7] = molecular target: Nuclear receptor subfamily 1 group I member 2 (Homo sapiens) (UniProt O75469); assay: CYP3A4 induction through human pregnane X receptor (PXR) by small molecules, qHTS assay (AID 1346984); note: nearly all actives have a fitted effect of over 40% in size
Method in brief: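 Readings come from a luciferase reporter: DPX-2 cells, which are HepG2 cotransfected with PXR and a CYP3A4-promoter construct, were exposed to test compounds for 24 h at 37C before One-Glo detection.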

[8] = molecular target: Nuclear receptor subfamily 1 group I member 2 (Homo sapiens) (UniProt O75469); assay: Human pregnane X receptor (PXR) activation by small molecules, qHTS assay (AID 1346985); note: nearly all actives have a fitted effect of over 40% in size
Method in brief: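 DPX-2 cells (HepG2 co-transfected with a PXR response element and a CYP3A4-promoter luciferase construct) were seeded at 2,000 per well, rested 5 hr at 37C, then exposed to DMSO-dissolved compounds for 24 hr. Activation was read as luciferase luminescence.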

[9] = molecular target: Cytochrome P450 2D6 (Homo sapiens) (UniProt P10635); assay: Cytochrome P450 Family 2 Subfamily D Member 6 (CYP2D6) small molecule antagonists: luciferase reporter qHTS assay (AID 1671196); note: nearly all actives have a fitted effect of over 50% in size; note: potency is the fitted concentration of half-maximal effect
Chain of Cytochrome P450 2D6 (Homo sapiens) (P10635 whole entry, looked up): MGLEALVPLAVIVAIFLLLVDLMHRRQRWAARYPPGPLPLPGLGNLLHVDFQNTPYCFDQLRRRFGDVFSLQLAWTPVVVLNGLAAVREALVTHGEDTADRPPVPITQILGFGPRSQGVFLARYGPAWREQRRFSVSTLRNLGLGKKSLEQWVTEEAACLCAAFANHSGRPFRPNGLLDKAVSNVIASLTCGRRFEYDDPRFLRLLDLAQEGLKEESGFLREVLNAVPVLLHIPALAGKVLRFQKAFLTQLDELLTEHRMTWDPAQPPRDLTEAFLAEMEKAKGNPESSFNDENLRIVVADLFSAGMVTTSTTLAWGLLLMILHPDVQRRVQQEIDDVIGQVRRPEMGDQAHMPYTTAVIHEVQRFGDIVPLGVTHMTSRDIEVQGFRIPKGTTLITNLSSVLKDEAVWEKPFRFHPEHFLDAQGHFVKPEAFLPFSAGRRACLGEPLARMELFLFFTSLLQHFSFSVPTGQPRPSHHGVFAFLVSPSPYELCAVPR
Method in brief: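 Each well received CYP2D6 with its proluciferin substrate and chemical, sat 10 min, then got NADPH regeneration solution for 1 h at room temperature. Luminescence in RLU served as the activity measure.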

[10] = Caspase-3/7 induction in HepG2 cells by small molecules, qHTS cell viability counter screen (AID 1346981); note: nearly all actives have a fitted effect of over 30% in size; note: potency is the fitted concentration of half-maximal effect
Method in brief: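 Viability determined by CellTiter-Fluor fluorescence in HepG2 wells also used for the luminescent Caspase-Glo 3/7 read. Compounds were present for 16 hr at 37 C, 5% CO2 before reagent addition.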
% is set by controls: 0 for no effect and ±100 for the full control effect.

CC(=O)Oc1c(C)c(C)c2c(c1C)CC[C@@](C)(CCC[C@H](C)CCC[C@H](C)CCCC(C)C)O2
inactive: Potency [1] | Potency [2] | Potency [3] | Potency [4] | Potency [5] | max activation [6] -0.642% and -1.19% | Potency [7] | Potency [8] | Potency [9]

CC(=O)[C@H]1CC[C@H]2[C@@H]3CC=C4C[C@@H](O)CC[C@]4(C)[C@H]3CC[C@]12C
inactive: Potency [1] | Potency [2] | Potency [3] | Potency [4] | max activation [6] -3.68% | Potency [7] | Potency [8] | Potency [9]

CN(Cc1cnc2nc(N)nc(N)c2n1)c1ccc(C(=O)N[C@@H](CCC(=O)O)C(=O)O)cc1
inactive: Potency [2] | Potency [3] | Potency [4] | Potency [10] | max activation [6] -6.01% | Potency [7] | Potency [8] | Potency [9]

CCCCCCCC/C=C\CCCCCCCC(=O)O
inactive: Potency [2] | Potency [3] | Potency [4] | Potency [10] | Potency [5] | max activation [6] -0.693% | Potency [7] | Potency [8] | Potency [9]

O=C(O)COCCN1CCN(C(c2ccccc2)c2ccc(Cl)cc2)CC1 (stereo not drawn)
inactive: Potency [2] | Potency [3] | Potency [4] | Potency [10] | max activation [6] 1.59% | Potency [8]

Cc1ccc(S(=O)(=O)O)cc1C
inactive: Potency [2] | Potency [3] | Potency [4] | Potency [10] | max activation [6] -0.712% | Potency [7] | Potency [8] | Potency [9]

Cc1ccc(C(C)(C)C)c(O)c1
inactive: Potency [4] | Potency [10] | Potency [5] | Potency [9]
active: Potency [3] 66.4 µM

Nc1cc([N+](=O)[O-])ccc1C(=O)O
inactive: Potency [2] | Potency [3] | Potency [4] | Potency [5] | Potency [9]

COCCOCCOCCO
inactive: Potency [2] | Potency [3] | Potency [4] | Potency [9]

CC/C(=C(/CC)c1ccc(O)cc1)c1ccc(O)cc1
inactive: Potency [2] | Potency [4] | max activation [6] 5.39%
active: Potency [3] 60.6 µM and 61.1 µM and 26.6 µM

Cc1cccc(Nc2ccccc2C(=O)O)c1C
48.6 µM (active) and inactive: Potency [5]
inactive: Potency [2] | Potency [3] | Potency [4] | Potency [9]

Nc1ccc(N)c(Cl)c1
inactive: Potency [2] | Potency [4]
active: Potency [3] 61 µM and 54.5 µM | Potency [10] 68.5 µM | Potency [5] 21.6 µM and 48.6 µM | Potency [9] 12.6 µM and 22.4 µM

CCC(=O)O[C@H]1[C@H](O[C@@H]2[C@@H](C)[C@H](O[C@H]3C[C@@](C)(OC)[C@@H](O)[C@H](C)O3)[C@@H](C)C(=O)O[C@H](CC)[C@@](C)(O)[C@H](O)[C@@H](C)C(=O)[C@H](C)C[C@@]2(C)O)O[C@H](C)C[C@@H]1N(C)C
9.07 µM (active) and inactive: Potency [5]
inactive: Potency [2] | Potency [3] | Potency [4] | Potency [9]

OCCNCCO
inactive: Potency [2] | Potency [3] | Potency [4] | Potency [9]
54.5 µM (active) and inactive: Potency [5]

CC(C)(Oc1ccc(Cl)cc1)C(=O)O
inactive: Potency [2] | Potency [3] | Potency [4] | Potency [5]

CCCN1C=CN(C)C1
inactive: Potency [2] | Potency [3] | Potency [4] | Potency [10] | Potency [5] | Potency [9]

Cc1ccc2c(c1)C(=O)OC2=O
inactive: Potency [2] | Potency [3] | Potency [4] | Potency [10] | Potency [5]
inactive and 6.33 µM (active): Potency [9]

Oc1c(Cl)ccc(Cl)c1Cl
inactive: Potency [2] | Potency [3] | Potency [4] | Potency [10]
active: Potency [9] 71 µM

COc1cc([C@H]2Oc3cc([C@H]4Oc5cc(O)cc(O)c5C(=O)[C@@H]4O)ccc3O[C@@H]2CO)ccc1O
inactive: Potency [2] | Potency [4] | max activation [6] -6.88% | Potency [7] | Potency [8]
60.9 µM (active) and inactive: Potency [3] | Potency [5]

O=C(O)CCCCCCCCCCCC(=O)O
inactive: Potency [2] | Potency [3] | Potency [4] | Potency [10] | Potency [5]
active: Potency [9] 17.6 µM

CC(C)(C)c1cccc(C(C)(C)C)c1O
inactive: Potency [2] | Potency [3] | Potency [4]
39 µM (active) and inactive: Potency [9]
59.8 µM (active) and inactive: Potency [5]

CC(=O)O[C@]1(C(C)=O)CC[C@H]2[C@@H]3C=C(Cl)C4=CC(=O)CC[C@]4(C)[C@H]3CC[C@@]21C
active: Potency [3] 61 µM
61 µM (active) and inactive: Potency [10]
inactive: Potency [2] | Potency [4] | Potency [7] | Potency [8] | Potency [9]

CC(=O)Oc1ccc(C(c2ccc(OC(C)=O)cc2)c2ccccn2)cc1
inactive: Potency [2] | Potency [3] | Potency [4] | Potency [10]
35.4 µM (active) and inactive: Potency [9]

Nc1ccc(O)c(N)c1
inactive: Potency [2] | Potency [4]
active: Potency [3] 60.7 µM and 30.6 µM | Potency [10] 54.1 µM and 48.6 µM | Potency [9] 35.3 µM and 31.7 µM
